The text below walks through data of PubChem BioAssay (Tox21).

Experiment [1] is described as follows: qHTS assay to identify small molecule agonists of the estrogen receptor alpha (ER-alpha) signaling pathway in the presence of an antagonist - cell viability counter screen (AID 1259386).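 Further: series mostly up to about 92 µM; cells exposed to compounds for 22 h at 37 °C before the viability read; nearly all actives have a fitted effect of over 30% in size.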 Summed up:
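Cytotoxicity was measured in parallel with the ERE-luciferase agonist screen, in the same wells. The cells were VM7Luc4E2, which endogenously express ER-alpha, and treatment was with compounds plus 10.0nM ICI-182,780 for 22hr.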

In experiment [2] the target is Progesterone receptor (Homo sapiens) (UniProt P06401). Nature of the experiment: qHTS assay to identify small molecule agonists of the progesterone receptor (PR) signaling pathway (AID 1346784; calls by dose curve; further: nearly all actives have a fitted effect of over 30% in size). The gist of the method:
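PR-UAS-bla HEK 293T cells (beta-lactamase reporter under UAS) in 2% charcoal-stripped FBS, dosed with 23 nL compound after 6 hr, incubated 16hr at 37C. LiveBLAzer B/G FRET substrate added, fluorescence read after 2 hours.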

Experiment [3] has the same target. In words: qHTS assay to identify small molecule antagonists of the progesterone receptor (PR) signaling pathway (AID 1346795; active means well fitted inhibition curve with a large enough effect in the signal ratio in the repeat runs, not every such curve was filed as active; the % refers to the signal ratio; further: potency means the concentration at half of the fitted maximal effect). The gist of the method:
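PR-UAS-bla HEK293T cells with beta-lactamase reporter under UAS control, in 2% charcoal-stripped FBS, treated with compounds plus 1 nM promegestone (R5020, final) for 16 hr at 37C. Read-out: FRET beta-lactamase substrate fluorescence after 2 hr at room temperature.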

The nature of experiment [4]: qHTS assay to identify small molecule antagonists of the progesterone receptor (PR) signaling pathway - cell viability counter screen (AID 1346798). Further: series mostly up to about 92 µM; nearly all actives have a fitted effect of over 50% in size. Summed up: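 PR-UAS-bla HEK293T cells, 3,000/well in 2% charcoal-stripped FBS medium, dosed with compounds plus R5020 agonist and incubated 16 h at 37C. Viability then measured in the same wells by CellTiter-Glo luminescence after 30 min at RT.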

Experiment [5] can be described thus: qHTS assay to identify small molecule agonists of the progesterone receptor (PR) signaling pathway - cell viability counter screen (AID 1346799; calls by dose curve; further: nearly all actives have a fitted effect of over 45% in size). Summed up: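 Counter screen in the PR-UAS-bla HEK293T wells (2% charcoal-stripped FBS, 16 h compound exposure at 37 C) after the bla read. CellTiter-Glo added, 30 min at room temperature, luminescence read as cell viability.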

A short description of experiment [6]: qHTS assay to identify small molecule antagonists of the TGF-beta/Smad signaling pathway - cell viability counter screen (AID 1346824). Further: nearly all actives have a fitted effect of over 50% in size. The gist of the method:
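SBE-bla HEK 293T cells, incubated overnight, then compound plus 0.25 ng/mL TGF-beta1 (stock added) for 5 hr at 37 C. Viability was read in the same wells by CellTiter-Glo luminescence after 30 min at room temperature.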

The nature of experiment [7]: qHTS assay to identify small molecule agonists of the TGF-beta/Smad signaling pathway (AID 1346859; active means well fitted activation curve with a large enough effect in the signal ratio in the repeat runs, not every such curve was filed as active; the % refers to the signal ratio; further: series mostly up to about 77 µM). The gist of the method: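 SBE-bla HEK293T cells plated overnight, then compound exposure for 5 h at 37 C. Beta-lactamase reporter read with LiveBLAzer B/G FRET substrate after 2 h at room temperature, fluorescence at 405 nm excitation, 460/530 nm emission.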
Experiment [8] has as its target Thyrotropin-releasing hormone receptor (Homo sapiens) (UniProt P34981). Nature of the experiment: qHTS assay to identify small molecule antagonists of the thyrotropin-releasing hormone receptor (TRHR) signaling pathway (AID 1346877; active means well fitted inhibition curve with a large enough effect in the repeat runs, not every such curve was filed as active; further: series mostly up to about 51 µM). The gist of the method: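 Antagonism is measured as suppression of the calcium response to 1 nM TRH in TRHR-HEK293 cells that have been dye-loaded for 2 h at 37 °C after overnight plating. Each compound is tested at 15 concentrations in triplicate.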

Experiment [9] has the same target. Nature of the experiment: qHTS assay to identify small molecule agonists of the thyrotropin-releasing hormone receptor (TRHR) signaling pathway (AID 1346891; calls by dose curve; further: series mostly up to about 58 µM). Summed up: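 HEK293 cells expressing TRHR plated 18 h at 37 C/5% CO2, calcium dye-loaded 2 h at 37 C, then compound added (agonist mode); kinetic calcium fluorescence read 3 min at 1 s intervals; 15 concentrations in triplicate.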

The nature of experiment [10]: Human pregnane X receptor (PXR) small molecule agonists, qHTS cell viability counter screen (AID 1346977). Further: nearly all actives have a fitted effect of over 50% in size. The gist of the method: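 PXR-Luc HepG2 cells (2,000/well, 5% charcoal-stripped FBS) preincubated 5 hr, then exposed to compounds 24 hr at 37 C. Viability read in the same wells by CellTiter-Fluor fluorescence, reagent added at 23 hr, 1 hr incubation.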
The nature of experiment [11]: Caspase-3/7 induction in HepG2 cells by small molecules, qHTS assay (AID 1346978). Further: nearly all actives have a fitted effect of over 15% in size. Summed up:
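Wild-type HepG2 cells, 2,000/well, settled 5 hr at 37 C and 5% CO2, then compound-treated for 17 hr; caspase-3/7 activity read by luminescent Caspase-Glo 3/7 after 30 min at room temperature.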

A short description of experiment [12]: Caspase-3/7 induction in CHO-K1 cells by small molecules, qHTS cell viability counter screen (AID 1346979). Further: nearly all actives have a fitted effect of over 35% in size. The gist of the method: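 Wild-type CHO-K1 cells (1,500/well) treated with compound after 5 h plating; after 16 h at 37C, viability read as CellTiter-Fluor fluorescence following 1 h reagent incubation, in the same wells as the caspase read.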
Experiment [13] addresses Nuclear receptor subfamily 1 group I member 2 (Homo sapiens) (UniProt O75469). Nature of the experiment: Human pregnane X receptor (PXR) small molecule agonists, qHTS assay (AID 1346982). Further: nearly all actives have a fitted effect of over 35% in size. Further: potency means the concentration at half of the fitted maximal effect. The gist of the method: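 Cells: HepG2 stably carrying PXR-Luc. Medium held 5% charcoal-stripped FBS. Compounds in DMSO added after 5 hr plating, incubated 24 hr, then luminescence quantified with ONE-Glo.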

Experiment [14] concerns the target Acetylcholinesterase (Homo sapiens) (UniProt P22303). In words: Acetylcholinesterase (AChE) small molecule antagonists: colormetric cell-based qHTS assay (AID 1347395; calls by dose curve; further: nearly all actives have a fitted effect of over 30% in size; further: potency means the concentration at half of the fitted maximal effect). Summed up: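 SH-SY5Y cells attached overnight, exposed to compound 30 min at 37 C, then given DTNB/acetylthiocholine; after 90 min at 37 C, colorimetric thiocholine read gives cellular AChE activity.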

Experiment [15] can be described thus: qHTS assay to identify small molecule agonists of the TGF-beta/Smad signaling pathway - cell viability counter screen (AID 1346829). Further: top concentration of the series differs between compounds; nearly all actives have a fitted effect of over 45% in size. The gist of the method: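 After overnight seating at 37 C and 5% CO2, reporter cells got compounds for 5 hr and FRET substrate for 2 hr; cell viability then came from CellTiter-Glo luminescence.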
Experiment [16] can be described thus: Caspase-3/7 induction in CHO-K1 cells by small molecules, qHTS assay (AID 1346980). Further: nearly all actives have a fitted effect of over 15% in size. Summed up:
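Wild-type CHO-K1 cells exposed to compounds for 17hr at 37 C, 5% CO2. Caspase-3/7 activity then measured by Caspase-Glo 3/7 luminescence after 30min at room temperature.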

A short description of experiment [17]: Caspase-3/7 induction in HepG2 cells by small molecules, qHTS cell viability counter screen (AID 1346981). Further: series mostly up to about 92 µM; nearly all actives have a fitted effect of over 30% in size. The gist of the method: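 Cell viability is measured as a cytotoxicity counter screen alongside the Caspase-Glo 3/7 readout in identical wells. Wild-type HepG2 cells are treated with test compounds for 16 hr at 37 C before CellTiter-Fluor addition and a 1-hr incubation.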

Unmarked numbers belong to inactive results. Results filed as inconclusive are left out. Calls of active or inactive are those of the source. Unless noted, the call rests on the fitted dose curve; in most records, active means well fitted curve in the direction sought with a large enough effect in the repeat runs; inconclusive means weak or mixed curves; inactive means no such curve, though single readings can be large; an effect the other way counts as inactive or inconclusive.

Chain of Acetylcholinesterase (Homo sapiens) (P22303 whole entry, looked up): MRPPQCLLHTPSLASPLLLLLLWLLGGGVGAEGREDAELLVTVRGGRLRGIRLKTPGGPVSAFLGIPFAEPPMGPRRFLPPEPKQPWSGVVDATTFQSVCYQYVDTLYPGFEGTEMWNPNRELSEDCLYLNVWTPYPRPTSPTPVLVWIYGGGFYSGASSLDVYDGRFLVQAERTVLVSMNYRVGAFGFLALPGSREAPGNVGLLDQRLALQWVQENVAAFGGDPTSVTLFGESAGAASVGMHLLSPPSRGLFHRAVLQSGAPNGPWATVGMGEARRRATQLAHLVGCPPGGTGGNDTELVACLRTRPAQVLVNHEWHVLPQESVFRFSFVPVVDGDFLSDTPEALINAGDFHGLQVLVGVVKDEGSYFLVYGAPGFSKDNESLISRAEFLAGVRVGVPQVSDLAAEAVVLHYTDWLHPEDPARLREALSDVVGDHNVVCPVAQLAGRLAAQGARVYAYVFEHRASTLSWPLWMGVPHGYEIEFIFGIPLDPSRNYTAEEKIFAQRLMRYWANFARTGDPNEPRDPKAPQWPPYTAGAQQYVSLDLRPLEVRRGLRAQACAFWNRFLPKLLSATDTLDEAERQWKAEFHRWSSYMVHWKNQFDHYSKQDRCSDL
Chain of Nuclear receptor subfamily 1 group I member 2 (Homo sapiens) (O75469 whole entry, looked up): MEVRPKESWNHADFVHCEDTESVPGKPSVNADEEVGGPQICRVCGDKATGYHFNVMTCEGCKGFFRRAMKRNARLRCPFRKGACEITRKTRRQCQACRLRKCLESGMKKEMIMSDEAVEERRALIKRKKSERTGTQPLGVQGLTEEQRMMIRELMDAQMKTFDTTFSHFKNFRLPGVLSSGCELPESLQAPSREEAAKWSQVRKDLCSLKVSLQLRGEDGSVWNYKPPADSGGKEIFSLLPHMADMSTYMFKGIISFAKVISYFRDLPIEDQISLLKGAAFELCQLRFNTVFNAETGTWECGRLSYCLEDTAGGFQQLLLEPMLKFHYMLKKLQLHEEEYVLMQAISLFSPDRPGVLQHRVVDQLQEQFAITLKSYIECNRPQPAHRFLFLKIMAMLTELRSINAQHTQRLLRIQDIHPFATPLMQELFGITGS
Chain of Progesterone receptor (Homo sapiens) (P06401 whole entry, looked up): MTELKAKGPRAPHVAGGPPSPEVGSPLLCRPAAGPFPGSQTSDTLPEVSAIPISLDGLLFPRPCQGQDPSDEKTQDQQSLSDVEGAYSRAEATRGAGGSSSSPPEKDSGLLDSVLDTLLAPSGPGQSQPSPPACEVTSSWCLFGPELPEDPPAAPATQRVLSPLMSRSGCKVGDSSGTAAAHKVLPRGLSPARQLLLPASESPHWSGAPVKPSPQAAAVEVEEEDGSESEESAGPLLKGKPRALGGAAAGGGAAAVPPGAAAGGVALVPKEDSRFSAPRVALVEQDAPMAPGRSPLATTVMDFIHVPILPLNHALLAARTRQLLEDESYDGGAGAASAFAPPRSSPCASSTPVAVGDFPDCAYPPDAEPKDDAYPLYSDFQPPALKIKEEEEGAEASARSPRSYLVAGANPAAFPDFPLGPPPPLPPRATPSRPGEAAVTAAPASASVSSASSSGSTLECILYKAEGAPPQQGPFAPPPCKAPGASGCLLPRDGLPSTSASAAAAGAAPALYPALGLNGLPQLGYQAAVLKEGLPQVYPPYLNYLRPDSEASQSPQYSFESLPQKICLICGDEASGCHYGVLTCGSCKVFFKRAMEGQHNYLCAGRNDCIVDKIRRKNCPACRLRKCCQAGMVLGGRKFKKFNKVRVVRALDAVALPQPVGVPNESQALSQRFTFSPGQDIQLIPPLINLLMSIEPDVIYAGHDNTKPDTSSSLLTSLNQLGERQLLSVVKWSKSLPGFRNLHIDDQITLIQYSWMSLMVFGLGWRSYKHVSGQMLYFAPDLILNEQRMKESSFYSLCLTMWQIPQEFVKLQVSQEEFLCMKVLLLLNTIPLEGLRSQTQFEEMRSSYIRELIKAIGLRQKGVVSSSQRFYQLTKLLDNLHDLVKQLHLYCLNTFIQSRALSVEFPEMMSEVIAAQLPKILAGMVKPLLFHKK
Chain of Thyrotropin-releasing hormone receptor (Homo sapiens) (P34981 whole entry, looked up): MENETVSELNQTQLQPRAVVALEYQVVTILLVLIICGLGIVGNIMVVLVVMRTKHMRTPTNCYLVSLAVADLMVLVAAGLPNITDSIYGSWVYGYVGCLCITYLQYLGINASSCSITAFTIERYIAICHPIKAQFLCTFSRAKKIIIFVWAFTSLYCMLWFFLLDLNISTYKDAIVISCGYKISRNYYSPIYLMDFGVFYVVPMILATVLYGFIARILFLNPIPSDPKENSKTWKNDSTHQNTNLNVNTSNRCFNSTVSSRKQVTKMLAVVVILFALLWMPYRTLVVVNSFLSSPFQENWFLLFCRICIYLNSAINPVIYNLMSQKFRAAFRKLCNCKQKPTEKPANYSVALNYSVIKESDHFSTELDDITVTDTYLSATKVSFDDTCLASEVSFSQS

With `CCCCc1ccc(O)cc1`, the Potency entry in experiment [1], in experiment [2], in experiment [3], in experiment [4], in experiment [5] and in [6] was “inactive” each time. Besides, the Potency result in experiment [10], in [11], in experiment [12], in [13] and in [14] was “inactive” in each case. For the same molecule, the outcome in [7], in experiment [8] and in [9] was inactive.
As to `BrCCCCCCBr`, the Potency entry in experiment [1], in experiment [2], in experiment [3], in experiment [5], in experiment [6] and in experiment [10] was “inactive” throughout. The Potency entry in experiment [11], in [12], in experiment [16] and in [17] was “inactive” throughout. Moreover, the molecule was classed as inactive in experiment [15], in experiment [7] and in experiment [8]. Further, the Potency in [14] is 63.3 µM (active).
For `CCCCCCI`, the Potency result in [1], in experiment [2], in [3], in [4], in experiment [6] and in experiment [10] was “inactive” in each case. Further, the Potency entry in [11], in experiment [12], in [16], in experiment [17], in experiment [13] and in experiment [14] was “inactive” in each case. Besides, the outcome in experiment [15] and in experiment [7] was inactive.
As for `ClC(Cl)(Cl)C(Cl)(Cl)Cl`, the Potency entry in experiment [1], in [2], in experiment [3], in experiment [5], in experiment [6] and in experiment [10] was “inactive” throughout. The Potency result in [11], in experiment [12], in experiment [16], in [17], in experiment [13] and in experiment [14] was “inactive” in each case. In addition, the call in experiment [15] and in [7] was inactive.
For the molecule `ClC(Br)Br`, the Potency entry in experiment [1], in experiment [2], in experiment [3], in [4], in [5] and in experiment [6] was “inactive” throughout. For the same molecule, the Potency result in experiment [10], in experiment [11], in [12], in [16], in experiment [17] and in experiment [13] was “inactive” throughout. In addition, the Potency result in experiment [14] was “inactive”. For the same molecule, the outcome in experiment [7], in [8] and in experiment [9] was inactive.
Consider `OCCBr`, for which the Potency result in experiment [1], in [2], in [3], in experiment [4], in experiment [5] and in [6] was “inactive” each time. Also, the Potency result in experiment [10], in [11], in [12], in experiment [16], in [17] and in experiment [13] was “inactive” each time. Moreover, the Potency entry in experiment [14] was “inactive”. The result in [7], in experiment [8] and in [9] was inactive.
Consider `CC(C)[N+](=O)[O-]`, for which the Potency result in experiment [1], in experiment [2], in experiment [3], in experiment [4], in experiment [5] and in experiment [6] was “inactive” each time. Moreover, the Potency entry in experiment [10], in experiment [11], in experiment [12], in [17], in experiment [13] and in experiment [14] was “inactive” each time. In addition, the molecule was classed as inactive in [7], in experiment [8] and in experiment [9].
Turning to `Cc1cc(C)c(C(=O)P(=O)(C(=O)c2c(C)cc(C)cc2C)c2ccccc2)c(C)c1`, the Potency result in experiment [1], in experiment [2], in experiment [3], in experiment [4], in [5] and in experiment [6] was “inactive” in each case. Moreover, the Potency result in [10], in experiment [11], in [12], in experiment [17] and in [14] was “inactive” in each case. Also, the molecule was classed as inactive in experiment [7], in experiment [8] and in experiment [9]. In addition, the Potency in experiment [13] was 24.3 µM (active).
Take `CSc1ccc(C(=O)C(C)(C)N2CCOCC2)cc1`: the Potency result in [1], in experiment [2], in experiment [4], in experiment [6], in experiment [10] and in [11] was “inactive” throughout. In addition, the Potency entry in experiment [12], in experiment [16], in experiment [17] and in experiment [14] was “inactive” each time. In [3], the Potency was 27.3 µM (active). For the same molecule, the outcome in experiment [15], in experiment [7], in experiment [8] and in experiment [9] was inactive.
